Data as given in article PMC4336329 (PLoS ONE, 2015).
Hit rate of the full screen: of about 310,000 compounds, about 14,000 (4.5%) showed an effect of 50% or more. Effects have a minus sign here. The full list was thinned out, with strong results kept by preference.

Biological target: human ether-à-go-go-related gene (hERG) potassium channel (human, UniProt Q12809)
Test: primary screen, population patch clamp on CHO cells stably expressing hERG; higher = less effect of the substance
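Also: peak tail current of the secondary pulse compared with the same well before compound.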

Chain of human ether-à-go-go-related gene (hERG) potassium channel (Q12809 whole entry, looked up): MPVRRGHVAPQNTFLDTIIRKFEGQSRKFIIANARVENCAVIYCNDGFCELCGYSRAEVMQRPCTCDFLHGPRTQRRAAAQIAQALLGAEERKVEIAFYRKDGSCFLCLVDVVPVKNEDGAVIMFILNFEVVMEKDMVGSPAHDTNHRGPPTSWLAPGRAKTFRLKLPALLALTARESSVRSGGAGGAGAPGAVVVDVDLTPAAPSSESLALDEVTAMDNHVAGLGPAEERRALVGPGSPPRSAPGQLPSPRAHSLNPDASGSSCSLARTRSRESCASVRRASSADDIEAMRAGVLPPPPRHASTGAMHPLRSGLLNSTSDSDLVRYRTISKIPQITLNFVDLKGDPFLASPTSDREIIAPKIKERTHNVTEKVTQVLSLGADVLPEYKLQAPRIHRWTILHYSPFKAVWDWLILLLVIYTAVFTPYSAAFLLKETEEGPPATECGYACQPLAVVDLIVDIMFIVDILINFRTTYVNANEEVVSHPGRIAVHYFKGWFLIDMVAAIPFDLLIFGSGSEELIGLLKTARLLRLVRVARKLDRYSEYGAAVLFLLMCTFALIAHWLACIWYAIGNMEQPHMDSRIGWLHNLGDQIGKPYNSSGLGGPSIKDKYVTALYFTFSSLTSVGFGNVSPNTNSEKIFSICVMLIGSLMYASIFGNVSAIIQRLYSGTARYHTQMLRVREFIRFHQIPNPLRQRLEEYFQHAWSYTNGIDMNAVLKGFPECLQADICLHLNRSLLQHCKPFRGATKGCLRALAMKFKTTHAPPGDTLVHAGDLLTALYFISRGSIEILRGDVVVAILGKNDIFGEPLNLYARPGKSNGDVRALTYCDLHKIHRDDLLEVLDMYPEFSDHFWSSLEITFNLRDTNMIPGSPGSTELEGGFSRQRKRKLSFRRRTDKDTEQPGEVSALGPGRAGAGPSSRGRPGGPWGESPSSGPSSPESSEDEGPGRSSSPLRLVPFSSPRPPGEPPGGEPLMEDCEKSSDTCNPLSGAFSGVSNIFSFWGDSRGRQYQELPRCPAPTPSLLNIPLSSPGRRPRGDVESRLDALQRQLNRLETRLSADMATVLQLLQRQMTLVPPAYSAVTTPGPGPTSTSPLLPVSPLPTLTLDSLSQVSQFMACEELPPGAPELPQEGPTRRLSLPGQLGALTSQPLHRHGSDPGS

SMILES | hERG current change (%, negative = inhibition) at 10uM [%]
Cc1ccc(CNC(=O)CCC2CCCN(Cc3cc4ccccc4o3)C2)o1 (centres unmarked) | -69.2
CCc1cc2c(SCC(=O)N(C)C3CCS(=O)(=O)C3)ncnc2s1 (centres unmarked) | -20.1
Cc1ccc(SCCNC(=O)/C=C/c2ccc(Cl)cc2)cc1 | -0.0121
CCOC(=O)N1CCC(NC(=O)c2cc(C(=O)NC3CCCC3)ccc2CO)CC1 | 12.9
CCOC(=O)c1sc(=S)n(C)c1NC(=O)c1ccc(C(C)(C)C)cc1 | 11.8
CCC/C(=N\NC(=O)Cc1csc(N2CCOCC2)n1)c1ccccc1 | -13.5
CCN(CC)CCCN(Cc1cc2cc3c(cc2[nH]c1=O)OCO3)C(=O)Nc1ccccc1OC | -10.6
CN(Cc1ccc(C(F)(F)F)cc1)C(=O)C1CCC(=O)N(C2CC2)C1 (centres unmarked) | -51.7
CCN(CC)CCn1c(C)nc2ccccc21.Cl | -9.07
CCCCCn1c(CN2CCN(Cc3ccccc3)CC2)nc2c1c(=O)n(C)c(=O)n2C | -68
Cc1ccc(S(=O)(=O)NCCCn2ccnc2)cc1C(=O)NC(C)C | -1.56
COc1ccc(CN(CCC(c2ccccc2)C2CCOC(C)(C)C2)C(C)=O)cc1 (centres unmarked) | -11.6
COc1ccc([C@H]2[C@@H](C#N)[C@H](C#N)N3CCCN23)cc1 | 14.2
COc1ccccc1N1CCN(C(=O)CCCC2=NS(=O)(=O)c3ccccc3N2)CC1 | 2.62
COC(=O)c1nc2cc3c(cc2c(C)c1C(=O)OC)OCO3 | 10.8
CCOc1cc(N2CCOCC2)c(OCC)cc1NC(=O)CN1C(=O)NC2(CCCCCCC2)C1=O | -63
Clc1cccc(Cl)c1OCCCCN1CCCCC1.O=C(O)C(=O)O | -40.8
CC(C)c1cc(C(=O)O)n(-c2ccccc2)n1 | 12.1
COc1ccc(CNC(=O)OCCN2CCN(S(=O)(=O)c3ccc(C)cc3)CCC2=O)cc1 | -35.9
CCCCn1c(=N)n(CC(O)COc2ccc(C)cc2)c2ccccc21.Cl (centres unmarked) | -81.8
CN(C(=O)CSc1nc2c(cnn2-c2ccccc2)c(=O)[nH]1)C1CCS(=O)(=O)C1 (centres unmarked) | 16.1

SMILES | hERG current change (%, negative = inhibition) at 10uM [%]
CC1(C)CC(=O)C2=C(C1)NC(=O)NC2c1ccccc1 (centres unmarked) | 21.7
O=C(NCCN1CCOCC1)c1cccc(Cl)c1 | -1.9
O=C(COC(=O)Cc1cccc(C(F)(F)F)c1)NCC1CCCO1 (centres unmarked) | 1.46
CCn1c(CCCOc2ccc(Cl)cc2Cl)nnc1SCC(=O)Nc1cc(F)ccc1C | -13.1
O=C(COc1cccc2c1CCN(Cc1ccc(Br)cc1)C2=O)NCc1ccco1 | -70.6
CCc1nn(CCCC(=O)Nc2ccc(C)c(C)c2)c(=O)c2cc3occc3n12 | 4.15
COCCn1c(SCC(=O)Nc2cc(C)on2)nnc1-c1ccco1 | -4.67
COc1cc(C(=O)NCCCN2CCCC2=O)cc(Br)c1OCc1ccccc1 | -50.7
COC(=O)c1sccc1NC(=O)CN1CCN(c2ccc(F)cc2)CC1 | 6.89
C[C@H](N)c1nnc(SCC(=O)c2ccc(Cl)cc2)o1 | -6.79
O=C1CCN(CCc2ccccc2)CCN1[C@H](CSc1ccc(Br)cc1)c1ccccc1 | -66.2
OCCC1CN(Cc2cccn2-c2cccnc2)CCN1C1CCCCC1 (centres unmarked) | -28.1
O=C(NC1CCCC1)C(=O)N(Cc1cccnc1)C(C(=O)NCC1CCCO1)c1ccco1 (centres unmarked) | 38.2
Cc1ccc(OC(=O)c2cccc(S(=O)(=O)N3CCN(C)CC3)c2)c(Br)c1 | -19.5
Cc1cc(C)n2nc(C(=O)OCCOc3ccc(F)cc3)nc2n1 | -12.3
O=C(NCC(=O)N1CCCCCC1)c1ccc(OC(F)F)cc1 | -11.3
COc1ccccc1C(=O)Nc1ccnn1C1CCN(Cc2cnn(C)c2)CC1 | -55.6
CCCCN(CCCNC(=O)c1ccc(CS(=O)(=O)c2ccc(OC)cc2)o1)Cc1ccccc1 | -67.4
Cc1ccc(S(=O)(=O)NCc2ccc(C(=O)NCCCN3CCC(Cc4ccccc4)CC3)cc2)cc1 | -80.6
CC1CCCCC1NC(=O)COC(=O)/C=C/c1ccco1 (centres unmarked) | -1.9
CN(CC(=O)Nc1ccccc1Cl)C(=O)COC(=O)c1ccc(Cl)nc1 | 4.99

SMILES | hERG current change (%, negative = inhibition) at 10uM [%]
COc1cc(OC)cc(-c2c(-c3cccs3)c3cc(-c4ccc(OC)c(F)c4)ccc3n2C)c1 | 12.3
O=C1C2C3C=CC(C3)C2C(=O)N1c1n[nH]c(-c2cccnc2)n1 (centres unmarked) | 11.1
N#CCCn1c(=S)[nH]c2ccccc21 | 12.9
Cc1ccc(S(=O)(=O)N2CCN(C(=O)c3cc(S(=O)(=O)N(C)C)ccc3N3CCCC3)CC2)cc1 | -11.1
COc1ccc(-c2c[n+]3c(n2-c2ccccc2)SCC3)cc1.[Br-] | -45.7
CCOc1ccc(S(=O)(=O)N2CCOCC2)cc1NC(=O)CN1C(=O)NC(C)(c2ccccc2)C1=O (centres unmarked) | -52.6
Cn1c(=O)oc2cc(S(=O)(=O)Nc3cccc([N+](=O)[O-])c3)ccc21 | 4.69
CN(c1ccccc1)S(=O)(=O)c1ccc(Cl)nc1 | 10.8
CCOc1ccc(NC(=O)CNC(=O)c2ccc([N+](=O)[O-])cc2)cc1 | -7.46
COc1ccccc1Nc1nc(N)nc(CSC(=S)N2CCCCC2C)n1 (centres unmarked) | -5.64
O=c1c2ccccc2nc(SCc2ccccc2)n1CC1CCCO1 (centres unmarked) | -6.67
O=C(CN1CCN(c2ccccc2)CC1)N1N=CCC1c1ccccc1 (centres unmarked) | 5.51
Cc1ccc(-n2c(SCC(=O)Nc3nccs3)nc3c(c2=O)SCC3)cc1 | 0.0407
COc1ccccc1CNCC(=O)Nc1ccc(N2CCOCC2)cc1.O=C(O)C(=O)O | 1.57
CCCCc1ccc(NC(=O)CSc2nnc(C)c(=O)n2N)cc1 | -23.9
Cn1c(-c2ccccc2)cnc1NCc1ccccc1 | -21.3
Cc1ccc(CNc2ccc3c(c2)ncn3C(C)(C)C)cc1 | -72.5
O=C(CSc1nc2c([nH]c3ccccc32)c(=O)n1-c1ccccc1)NCC1CCCO1 (centres unmarked) | 3.52
Cc1cccc(OCC(O)CN2CCN(S(=O)(=O)c3ccc(C)cc3C)CC2)c1 (centres unmarked) | -17.5
CCCCc1nc(C(N)=O)c2[nH]c(=O)n(-c3ccc(OC)cc3OC)c2n1 | 1.88
